Here are results for four molecules from PubChem BioAssay.

The source made the active and inactive calls. Unless noted, how the calls were made is not given here.

In assay [1] the test system is Wnt5a (protein binding on small-molecule microarray). The assay is described as follows: small molecules binding Wnt5a protein – biophysical, small-molecule microarray, 635/667 nm fluorescence, primary screen (AID 1142).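 Further: fluorescence read at 667 nm with signal to noise per printed feature.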 The settings on record: 635 nm fluorescence, higher = more signal.
Assay [2] in a line: ATP-based viability of Huh7 replicon cells – cell-based, CellTiter-Glo luminescence, basal, 48 h, cytotoxicity control for HCV replication inhibitor project, primary screen (AID 1143).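 Further: Huh7 hepatoma cells carrying a hepatitis C replication reporter with no stimulus; test concentration not given here.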 The settings on record: higher = more signal, called active from +8 up or from −8 down.
A short description of assay [3]: Pseudomonas biofilm growth suppression – PAO1 strain, BacTiter-Glo luminescence, LB-PBS, primary screen (AID 1144). The settings on record: P. aeruginosa PAO1 biofilm, 12 h, higher = more signal.
Assay [4] can be described thus: basal CRE-LacZ reporter activity in PC12 – cell-based, unstimulated, primary screen (AID 1145). The settings on record: no forskolin, luminescence, 4.5 h, higher = more signal, called active from +8 up or from −8 down.
Assay [5] can be described thus: forskolin-driven CRE-LacZ activity in PC12 – cell-based, CRE-LacZ reporter, forskolin-stimulated, primary screen (AID 1146).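 Further: PC12 cells with 6xCRE LacZ reporter stimulated by forskolin 10 µM; beta-galactosidase reporter signal reflecting CREB driven transcription.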 The settings on record: luminescence, 4.5 h, higher = more signal, called active from +8 up or from −8 down.
The target in assay [6] is Streptavidin (Streptomyces avidinii) (UniProt P22629). The assay is described as follows: compounds binding control protein streptavidin – biophysical, small-molecule microarray, 635/667 nm fluorescence, artefact control for SMM compound annotation, primary screen (AID 1147).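 Further: signal reflects streptavidin binding to arrayed compounds as a control protein.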 The settings on record: higher = more signal.
Sequence of Streptavidin (Streptomyces avidinii) (P22629 whole entry, looked up): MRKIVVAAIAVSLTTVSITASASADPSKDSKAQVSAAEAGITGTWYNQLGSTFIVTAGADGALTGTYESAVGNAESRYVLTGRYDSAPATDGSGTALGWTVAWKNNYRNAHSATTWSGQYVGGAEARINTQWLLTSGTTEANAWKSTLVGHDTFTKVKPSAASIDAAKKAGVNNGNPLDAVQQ
A short description of assay [7]: probe aInhba binding on compound microarray – biochemical, small-molecule microarray, 635/667 nm fluorescence, primary screen (AID 1148).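 Further: score merges 667nm spot fluorescence with signal-to-noise for antibody binding to printed compounds.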 Particulars: higher = more signal.
For assay [8], the target named is Torsin-1A (Homo sapiens) (UniProt O14656). The assay is described as follows: TOR1A wild-type binding on microarray – cell lysate, small-molecule microarray, lysate, 635/667 nm, primary screen (AID 1149). The settings on record: COS7 hTOR1A-WT lysate, 635 nm fluorescence, higher = more signal.
Sequence of Torsin-1A (Homo sapiens) (O14656 whole entry, looked up): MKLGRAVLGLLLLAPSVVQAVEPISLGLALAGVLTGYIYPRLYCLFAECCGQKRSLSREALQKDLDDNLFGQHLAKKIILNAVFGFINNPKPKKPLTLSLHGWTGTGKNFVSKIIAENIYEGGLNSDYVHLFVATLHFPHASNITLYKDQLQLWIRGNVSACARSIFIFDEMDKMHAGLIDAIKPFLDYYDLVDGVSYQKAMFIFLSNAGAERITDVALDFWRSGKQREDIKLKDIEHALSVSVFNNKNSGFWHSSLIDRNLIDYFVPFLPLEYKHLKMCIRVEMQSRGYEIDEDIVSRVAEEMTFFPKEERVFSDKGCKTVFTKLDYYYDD
Assay [9] has the same target. The assay is described as follows: torsin A mutant lysate binding on microarrays – cell lysate, small-molecule microarray, COS7 lysate, 635/667 nm fluorescence, primary screen (AID 1150).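 Further: score pools 667 nm emission and signal to noise measuring lysate protein binding.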 Particulars: COS7 hTOR1A mutant lysate, 635 nm fluorescence, higher = more signal.
Assay [10] deals with Sonic hedgehog protein (Shh). The assay is described as follows: Sonic hedgehog microarray binding compounds – biochemical, small-molecule microarray, 635/667 nm fluorescence, primary screen (AID 1151).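 Further: Shh protein binding to compounds spotted on small-molecule microarray slides; score combines spot fluorescence intensity with signal-to-noise across triplicate slides.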 Particulars: 635 nm fluorescence, higher = more signal.
Assay [11] is described as follows: optical density shifts of acrAB sulA E. coli – strain DRC41, OD650, 48 h, E. coli filamentation inducer project, primary screen (AID 1152).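 Further: E. coli MC1000 strain DRC41 lacking acrAB efflux pump and sulA.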 Particulars: higher = more signal, called active from +8 up or from −8 down.
Assay [12] in a line: probe aLefty1 binding on compound microarray – biochemical, small-molecule microarray, 635/667 nm fluorescence, primary screen (AID 1153).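 Further: score merges spot fluorescence with signal-to-noise ratio from the scanned slide images.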 The settings on record: higher = more signal.
Assay [13] in a line: plasmodial surface anion channel blockers, osmotic lysis – cell-based, P. falciparum Indochina, OD700, 1 h, primary screen (AID 1154). Particulars: P. falciparum Indochina infected RBC osmotic lysis, higher = more signal, called active from +8 up or from −8 down.
Assay [14] can be described thus: plasmodial surface anion channel blockers, osmotic lysis – cell-based, P. falciparum Indochina, OD700, 2 h, primary screen (AID 1155).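 Further: lysis reports solute entry through the parasite surface anion channel PSAC.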 The settings on record: P. falciparum Indochina infected erythrocytes, higher = more signal, called active from +8 up or from −8 down.
Assay [15] is described as follows: changes in parasitized red cell lysis, either direction – P. falciparum Indochina, OD700, 3 h, PSAC antagonist project, primary screen (AID 1156). The settings on record: P. falciparum-infected erythrocytes, osmotic lysis, higher = more signal, called active from +8 up or from −8 down.
A short description of assay [16]: plasmodial surface anion channel blockers, osmotic lysis – cell-based, P. falciparum Indochina, OD700, 18 h, primary screen (AID 1157). The settings on record: P. falciparum Indochina infected erythrocytes, osmotic lysis OD700, 18 h; higher = more signal, called active from +8 up or from −8 down.
Assay [17] can be described thus: S6 kinase pathway phospho-S6 level changes – cell-based, A549, cytoblot, luminescence, serum-stimulated, primary screen (AID 1158).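 Further: serum-stimulated A549 lung adenocarcinoma cells; signal is phosphorylated S6 detected by cytoblot immunostaining with HRP secondary.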 Particulars: 5 h, higher = more signal.
The target of assay [18] is NADPH oxidase 2 (Homo sapiens) (UniProt P04839). The assay is described as follows: compounds shifting NOX2 Amplex Red fluorescence – cell-based, HEK293-NOX2, PMA-stimulated, NOX inhibitor project, primary screen (AID 1159). Further: test concentration not given here. The settings on record: 45 min, higher = more signal, called active from +8 up or from −8 down.
Sequence of NADPH oxidase 2 (Homo sapiens) (P04839 whole entry, looked up): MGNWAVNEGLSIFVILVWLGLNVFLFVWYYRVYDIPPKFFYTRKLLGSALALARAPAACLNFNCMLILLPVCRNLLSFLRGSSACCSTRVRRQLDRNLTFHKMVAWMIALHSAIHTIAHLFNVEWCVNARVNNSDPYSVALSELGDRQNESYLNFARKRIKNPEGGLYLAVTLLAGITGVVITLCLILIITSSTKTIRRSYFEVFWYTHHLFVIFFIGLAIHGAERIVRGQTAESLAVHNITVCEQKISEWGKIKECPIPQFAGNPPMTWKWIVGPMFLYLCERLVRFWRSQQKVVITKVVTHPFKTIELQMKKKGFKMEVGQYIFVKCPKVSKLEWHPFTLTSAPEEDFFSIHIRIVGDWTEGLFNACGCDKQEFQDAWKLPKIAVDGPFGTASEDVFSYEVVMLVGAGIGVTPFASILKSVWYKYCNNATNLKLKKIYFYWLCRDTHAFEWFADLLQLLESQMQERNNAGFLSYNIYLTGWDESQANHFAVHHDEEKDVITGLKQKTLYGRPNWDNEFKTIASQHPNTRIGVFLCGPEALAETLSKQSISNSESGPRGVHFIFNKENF
Assay [19] concerns the target NADPH oxidase 4 (Homo sapiens) (UniProt Q9NPH5). The assay is described as follows: compounds shifting NOX4 Amplex Red fluorescence – cell-based, HEK293-NOX4, tetracycline-induced, NOX inhibitor project, primary screen (AID 1160). Particulars: HEK293-NOX4, Amplex Red H2O2 fluorescence, 45 min; higher = more signal, called active from +8 up or from −8 down.
Assay [20] concerns the target NADPH oxidase 5 (Homo sapiens) (UniProt Q96PH1). The assay is described as follows: compounds shifting NOX5 Amplex Red fluorescence – cell-based, HEK293-NOX5, NOX inhibitor project, primary screen (AID 1161). Particulars: HEK293-NOX5, ionomycin, 45 min, higher = more signal.

Sequence of NADPH oxidase 5 (Homo sapiens) (Q96PH1 whole entry, looked up): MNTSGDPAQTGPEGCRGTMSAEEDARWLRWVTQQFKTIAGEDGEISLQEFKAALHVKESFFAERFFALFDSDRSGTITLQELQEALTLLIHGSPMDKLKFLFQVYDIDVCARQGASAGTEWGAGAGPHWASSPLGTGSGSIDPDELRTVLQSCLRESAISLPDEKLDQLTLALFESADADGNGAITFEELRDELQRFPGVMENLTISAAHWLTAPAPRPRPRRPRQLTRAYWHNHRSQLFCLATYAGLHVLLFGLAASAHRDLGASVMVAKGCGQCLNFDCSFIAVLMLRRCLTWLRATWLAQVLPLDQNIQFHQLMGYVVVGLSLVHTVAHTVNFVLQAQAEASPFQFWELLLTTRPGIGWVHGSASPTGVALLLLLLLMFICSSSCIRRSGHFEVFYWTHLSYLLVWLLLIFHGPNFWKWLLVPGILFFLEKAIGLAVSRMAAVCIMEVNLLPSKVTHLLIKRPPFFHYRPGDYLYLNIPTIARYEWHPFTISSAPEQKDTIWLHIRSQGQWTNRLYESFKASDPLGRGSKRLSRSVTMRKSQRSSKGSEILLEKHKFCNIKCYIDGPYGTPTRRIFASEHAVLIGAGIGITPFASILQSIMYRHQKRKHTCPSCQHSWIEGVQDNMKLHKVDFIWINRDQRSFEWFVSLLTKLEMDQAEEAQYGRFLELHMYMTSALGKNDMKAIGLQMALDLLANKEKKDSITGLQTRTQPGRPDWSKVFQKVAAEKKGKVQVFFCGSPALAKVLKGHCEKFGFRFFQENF
Sequence of NADPH oxidase 4 (Homo sapiens) (Q9NPH5 whole entry, looked up): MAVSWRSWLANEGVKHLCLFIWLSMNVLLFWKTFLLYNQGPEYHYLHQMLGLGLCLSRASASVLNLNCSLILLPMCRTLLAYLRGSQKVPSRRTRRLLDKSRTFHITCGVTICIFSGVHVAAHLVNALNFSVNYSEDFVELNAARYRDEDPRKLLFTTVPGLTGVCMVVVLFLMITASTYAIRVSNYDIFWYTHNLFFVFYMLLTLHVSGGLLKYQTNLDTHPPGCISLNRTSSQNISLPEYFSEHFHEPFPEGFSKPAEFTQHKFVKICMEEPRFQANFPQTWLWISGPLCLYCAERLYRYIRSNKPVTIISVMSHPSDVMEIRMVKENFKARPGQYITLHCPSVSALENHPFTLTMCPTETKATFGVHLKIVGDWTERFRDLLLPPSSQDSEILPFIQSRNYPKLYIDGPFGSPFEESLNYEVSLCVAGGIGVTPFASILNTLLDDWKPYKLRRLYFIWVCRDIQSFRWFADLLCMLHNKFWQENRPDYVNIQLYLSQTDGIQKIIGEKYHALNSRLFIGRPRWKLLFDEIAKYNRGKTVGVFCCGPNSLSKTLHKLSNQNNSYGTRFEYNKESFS

In the case of `CC(C)C[C@@H]1NC(=O)[C@H]2C[C@@H](C(=O)O)[C@@H](c3cccc(OCCO)c3)N2C1=O`, the composite z-score was -0.107 in assay [1]; -0.0612 in [6]; 0.0228 in assay [7]; 0.994 in the assay with Torsin-1A (Homo sapiens) [8]; 2.17 with Torsin-1A (Homo sapiens) [9]; 1.42 in [10]. In assay [12], this molecule displayed a composite z-score of 0.0794. Moreover, the z-score in [2] is -0.513 (inactive); in [3], -0.443 (inactive); in [4] it was 0.561 (inactive); in assay [5], -0.411 (inactive); in [11] it was 0.441 (inactive); in [13] it was 6.12 (inactive). Also, the z-score was 1.34 (inactive) in [14]; -2.36 (inactive) in [15]; 0.595 (inactive) in assay [16]; 0.793 in assay [17]; -0.911 (inactive) in assay [18]; -0.69 (inactive) in assay [19]. Also, the z-score in [20] was -0.0644.

Consider `O=C1N(Cc2ccccc2)Cc2ccccc2C[C@@]12COC(c1ccc(OCCCO)cc1)=N2`, for which the composite z-score in [1] was 0.165; in assay [6], -0.0644; in assay [7], 0.108; with Torsin-1A (Homo sapiens) [8], 0.356; with Torsin-1A (Homo sapiens) [9] it was 0.695; in [10] it was 0.0301. In [12], this molecule yielded a composite z-score of 0.179. The z-score in assay [2] was -5.94 (inactive); in assay [3] it was 1.31 (inactive); in assay [4], 1.45 (inactive); in assay [5], -2.33 (inactive); in assay [11], -0.595 (inactive); in assay [13] it was 20.3 (active). The z-score was 4.93 (inactive) in [14]; 3.72 (inactive) in assay [15]; 1.48 (inactive) in [16]; -0.087 in assay [17]; -5.75 (inactive) in [18]; -0.977 (inactive) in [19]. In addition, the z-score in assay [20] was -1.8.

For the molecule `C[C@]12C(=O)N(CCO)[C@@H]3C(=O)N(c4ccc(Cl)cc4)CC=CC31O[C@@H]1/C=C\CCCOC(=O)C12` (stereo not given in full), the composite z-score in [1] is -0.68; in assay [6] it was -0.542; in assay [7], -0.21; with Torsin-1A (Homo sapiens) [8] it was -1.5; in the assay with Torsin-1A (Homo sapiens) [9], -0.706; in assay [10], 1.18. Further, in [12], the composite z-score was 0.161. For the same molecule, the z-score in assay [2] was 0.0051 (inactive); in assay [3], -0.21 (inactive); in [4], 0.467 (inactive); in assay [5], 0.0098 (inactive); in [11], -0.295 (inactive); in assay [13] it was 0.505 (inactive). For the same molecule, the z-score in [14] was 0.176 (inactive); in [15] it was 0.228 (inactive); in [16], 0.359 (inactive); in [17] it was -0.362; in assay [18], 1.96 (inactive); in [19], -0.22 (inactive). Also, the z-score in assay [20] was found to be 2.65.

As for `CCCC=C(CCC)[C@@H](NC(=O)c1ccc(C(=O)OC)cc1)c1ccc(C(=O)OC)cc1`, the composite z-score in assay [1] is 0.41; in [6], 0.239; in assay [7] it was 0.18; with Torsin-1A (Homo sapiens) [8], -0.266; with Torsin-1A (Homo sapiens) [9] it was -0.415; in [10], -1.35. Moreover, in assay [12], the composite z-score stood at 0.211. Also, the z-score in assay [2] was -2.2 (inactive); in assay [3], 0.668 (inactive); in assay [4] it was 1.53 (inactive); in assay [5], 1.06 (inactive); in assay [11], -1.99 (inactive); in assay [13] it was 0.67 (inactive). The z-score in assay [14] is 0.409 (inactive); in [15], 1.33 (inactive); in assay [16] it was 0.618 (inactive); in [17], -0.574; in assay [18], -0.542 (inactive); in assay [19], -3.29 (inactive). Besides, the z-score in [20] worked out at 1.5.
